# Assay results taken from the supplement of paper PMC9135407.
# Counter-ions that a name gives are not always drawn.
# Tested on: primary human hepatic stellate cells (donor 1)
# Assay: COL1A1 mRNA fold change vs DMSO (normalised to PSMB2); higher = more COL1A1 expression, active = hit call of the paper
# Conditions: 48 h
# Procedure: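 Secondary qRT-PCR screen in primary human HSCs (donor 1), 384-well plates, with compounds dispensed in quadruplicate and incubated for 48 h. Cells-to-CT lysates were used for multiplexed TaqMan qPCR of ACTA2 or COL1A1 with PSMB2 as reference. Fold changes versus DMSO come from a linear model (Ct_gene ~ Ct_PSMB2 + plate + chemical). A hit is defined as COL1A1 and ACTA2 FC <0.5 (FDR <0.05) with PSMB2 between 0.2 and 2.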
row,SMILES,COL1A1 mRNA fold change
1,Cc1ccc(NC(=O)C(C)C)cc1C1CCN(Cc2ccc(Oc3ccc(F)c(F)c3)cc2)CC1 (33.3333 µM),0.0966 (inactive)
2,CS(=O)(=O)CCNCc1ccc(-c2ccc3ncnc(Nc4ccc(OCc5cccc(F)c5)c(Cl)c4)c3c2)o1 (6.66667 µM),1.41 (inactive)
3,O=C(O[C@H]1CN2CCC1CC2)N1CCc2ccccc2[C@@H]1c1ccccc1 [Solifenacin succinate] (33.3333 µM),0.375 (active)
4,CCCCCCCCCCCCCCCCn1cc[n+](Cc2ccccc2)c1C (11.1 µM),0.155 (inactive)
5,CN1CCC(Nc2ncc3ncnc(Nc4ccc(F)c(Cl)c4)c3n2)CC1 [BIBX 1382 dihydrochloride] (33.3333 µM),0.00366 (inactive)
6,Cc1cnc(-c2cnc(NCCNc3ccc(C#N)cn3)nc2-c2ccc(Cl)cc2Cl)[nH]1 (33.3333 µM),1.04 (inactive)
7,CC#CCOC(=O)c1c(C)nc2sc3c(c2c1N)CCC(O)C3 (stereo unspecified) (33.3333 µM),2.5 (inactive)
8,CNCc1ccc(-c2cc(-c3nc(-c4ccc(S(=O)(=O)C(C)C)cc4)cnc3N)on2)cc1 (11.1 µM),0.0438 (inactive)
9,Cc1ccc(S(=O)(=O)/C=C/C#N)cc1 (33.3333 µM),0.394 (inactive)
10,CNCc1ccc(-c2[nH]c3cc(F)cc4c3c2CCNC4=O)cc1 (33.3333 µM),0.83 (inactive)
11,Cc1nc2ccc(-n3ncc(C(=O)c4cc5ccccc5[nH]4)c3N)cc2[nH]1 (33.3333 µM),0.562 (inactive)
